High-throughput results deposited in PubChem by The Scripps Research Institute Molecular Screening Center.
Hits are enriched below; roughly 3.4% of the tested compounds scored in any of these assays.
FBW7 activator = human FBW7 E3 ligase activation, primary screen. Q969H0. AlphaScreen FBW7–phospho-cyclin E peptide binding, activator screen. normalized activity (activation), % at 26.1 µM. actives 0.13% (n = 650,000). AID 1259310; in the data active = normalized activity above about 1.9%;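 also: purified mutant Fbw7 with reduced substrate affinity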
Target sequence (Q969H0 whole entry, looked up): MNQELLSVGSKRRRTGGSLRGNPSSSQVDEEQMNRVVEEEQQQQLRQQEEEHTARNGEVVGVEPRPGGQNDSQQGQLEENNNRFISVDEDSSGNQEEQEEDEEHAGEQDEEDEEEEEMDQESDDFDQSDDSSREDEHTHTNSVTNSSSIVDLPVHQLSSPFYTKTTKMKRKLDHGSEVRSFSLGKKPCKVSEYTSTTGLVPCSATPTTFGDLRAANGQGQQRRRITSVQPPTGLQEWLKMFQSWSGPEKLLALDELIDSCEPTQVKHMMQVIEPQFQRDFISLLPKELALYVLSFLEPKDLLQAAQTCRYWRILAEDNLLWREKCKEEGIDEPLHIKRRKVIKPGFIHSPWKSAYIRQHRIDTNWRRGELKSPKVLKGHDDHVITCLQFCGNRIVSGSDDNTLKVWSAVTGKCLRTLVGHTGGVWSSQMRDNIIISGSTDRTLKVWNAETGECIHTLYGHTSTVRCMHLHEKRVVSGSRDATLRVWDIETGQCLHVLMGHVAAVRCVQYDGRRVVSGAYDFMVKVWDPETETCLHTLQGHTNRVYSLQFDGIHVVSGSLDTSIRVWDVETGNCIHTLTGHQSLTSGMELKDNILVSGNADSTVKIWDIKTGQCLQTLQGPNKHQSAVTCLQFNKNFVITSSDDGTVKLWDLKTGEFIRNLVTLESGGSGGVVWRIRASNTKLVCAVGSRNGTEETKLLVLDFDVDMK
GPR151 activ = human GPR151 activation; activation, % at 11.2 µM; actives 1% (n = 650,000); PathHunter beta-arrestin GPR151 cells, luminescence; in the data active = activation above about 4.9%;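 also: 0% = median of compound wells and 100% = cells with positive control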
MITF primary = human MITF inhibition, primary screen | actives 0.91% (n = 650,000) | inhibition, % at 2.6 µM | AID 1259374 | AlphaScreen MITF homodimerization, bead proximity signal; in the data active = inhibition above about 50%;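 also: 0% = vehicle wells with protein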
TEAD-YAP block = TEAD-YAP interaction inhibition. HEK-TIYL cells, TEAD-Gal4/YAP UAS-luciferase luminescence. inhibition, % at 9.12 µM. AID 1259422. actives 1.4% (n = 640,000); in the data active = inhibition above about 32%;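 also: 0% = median of test compound wells and 100% = reference inhibitor wells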
MITF confirm = human MITF inhibition, confirmation; shares compounds with MITF primary; AlphaScreen MITF homodimerization, biotin/His-MITF beads; inhibition, % at 2.6 µM; actives 16% (n = 4,700); AID 1259372;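 active = inhibition above a cutoff derived from the DMSO control wells, cut at about 28% in these data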;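 also: 0% = MITF dimer wells with DMSO only; inhibitors lower the bead chemiluminescence by keeping MITF from dimerizing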
AlphaScreen DR = counter-screen: compounds optically interfering with AlphaScreen | shares compounds with MITF primary | AlphaScreen optical interference counterscreen, cell-free | IC50, µM | actives 6% (n = 480); call rule not given here
AlphaScreen intf2 = optically interferes with AlphaScreen signal. inhibition, % at 2.6 µM. AID 1259376. LysRS AlphaScreen counterscreen, signal interference, triplicate. shares compounds with MITF primary. actives 7.6% (n = 4,700);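 active = inhibition above a cutoff derived from the DMSO control wells, cut at about 30% in these data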
Active calls of the source: *; / = not tested or not shown.

SMILES	FBW7 activator	GPR151 activ	MITF primary	TEAD-YAP block	MITF confirm	AlphaScreen intf2	others
Cc1ccc(NCc2ccncc2)c(Br)c1	0	0	69*	-2	-7	-5
CCC(=Nc1ccc(OC)cc1)C1=C(O)CC(C)(C)CC1=O	1	-1	-11	11	/	/
CCN1CCN(C(c2ccc(C)cc2)c2nnnn2C(C)(C)CC)CC1 (stereo unspecified)	0	0	52*	-3	7	21
O=C(c1ccc2c(=O)n(Cc3ccc4c(c3)OCO4)c(=S)[nH]c2c1)N1CCCCCC1	0	1	13	2	/	/
COc1cc(OC)c(OC)cc1CN1CCN(Cc2ccccc2C)CC1	0	1	74*	1	-13	3
Cc1cc(C)cc(Oc2coc3cc(OCC#N)ccc3c2=O)c1	0	-1	-9	-6	/	/
COc1cc(OC)c(OC)cc1CN1CCN(C(=O)c2cccnc2)CC1	0	-1	68*	-12	4	4
CCSc1nnc(NC(=O)c2cc(S(=O)(=O)N3CCCCC3)ccc2Cl)s1	0	-1	57*	-7	12	16
Fc1cc(F)c(F)c(SCCc2ccncc2)c1F	0	0	90*	-3	18	22
C#CCOC(=O)CCCC(=O)Nc1ccc([N+](=O)[O-])cc1Cl	0	0	6	4	/	/
O=[N+]([O-])c1ccc(Nc2ccccc2Cl)c([N+](=O)[O-])c1	0	2	11	3	/	/
CCCCOc1ccc(C(=O)N/C(=C/c2ccco2)C(=O)O)cc1	0	-1	51*	5	64*	2	AlphaScreen DR=>6.5
O=C(Nc1cccc(Cl)c1)C1(c2ccccc2)CCOCC1	0	0	14	-1	/	/
O=C(NCCOc1ccccc1)c1cccc(Nc2ccncc2)n1	0	1	-8	-8	/	/
COc1cc(CN2CCN(Cc3cccc(C)c3)CC2)c([N+](=O)[O-])cc1OC	0	0	73*	0	2	11
CN(Cc1ccccc1)c1cc(-c2ccccn2)nc(-c2ccccn2)n1	-1	3	79*	40*	37*	81*
O=S(=O)(Nc1cccc2cccnc12)c1ccccc1O	0	1	60*	72*	87*	101*
COCCn1c(-c2ccc(F)cc2)nc2c(c(=O)c3ccccc3n2C)c1=O	0	0	-11	2	/	/
CC1CCCC(NC(=O)C2N(Cc3ccc(Cl)cc3)C(=O)C3C(C(=O)Nc4ccc(Cl)cc4)C4C=CC32O4)C1C (stereo unspecified)	0	0	4	-3	/	/
COc1cccc(CN2CCN(C(=O)c3cccnc3)CC2)c1	0	1	70*	6	15	-6
CC1CCC(N2CCN(Cc3cccnc3)CC2)CC1 (stereo unspecified)	0	0	84*	7	-5	15
N#CC1=C(N)N(c2sc3c(c2C#N)CCCCC3)C2=C(C(=O)CCC2)C1c1ccccc1 (stereo unspecified)	0	1	0	14	/	/
COc1nn(C)cc1C(=O)Nc1cccc(-c2nc3ccccc3[nH]2)c1	0	2	7	-14	/	/
O=C(NC1CCCCC1)C(c1cccnc1)N(CCc1ccccc1)C(=O)c1csnn1 (stereo unspecified)	0	1	9	0	/	/
O=C(CNCCN1CCCCC1)Nc1ccccc1N1CCCCC1	0	1	85*	6	6	13
SMILES	FBW7 activator	GPR151 activ	MITF primary	TEAD-YAP block	MITF confirm	AlphaScreen intf2	others
O=C(OC1CCCC1=O)c1ccc(Cl)c(S(=O)(=O)N2CCOCC2)c1 (stereo unspecified)	0	-1	66*	3	51*	8	AlphaScreen DR=>6.7
O=S(=O)(c1ccccc1)N1CCN(Cc2cccc(Cl)c2)CC1	0	0	64*	2	8	19
CNCC(O)Cn1ccc2ccccc21 (stereo unspecified)	0	1	4	12	/	/
O=C(CNCCN1CCOCC1)NCc1ccc2c(c1)OCO2	0	0	84*	7	19	14
CCOc1ccc(CN2CCN(Cc3ccc(CC)cc3)CC2)cc1	0	1	75*	12	11	6
COc1cc(NC(=O)CC2OCCN(Cc3ccccc3)C2=O)cc(OC)c1 (stereo unspecified)	0	1	3	-4	/	/
COc1ccc(C2=CC(c3ccc(C)cc3)n3ncnc3N2)cc1OC (stereo unspecified)	0	1	3	-68	/	/
Cc1ccccc1[C@@H]1C[C@H]2CN(C3CCCC3)C(=O)[C@]23CCCN13	0	-1	5	-12	/	/
